Laboratory results reported in PubChem BioAssay (EPA / NIEHS).
Activity calls are given as the source filed them. The calls were made as follows: active = hit-call score of the fitted dose curve at least 0.9, where 1 is the maximum; inactive = score below 0.9.

biological target: Transcriptional activator Myb (Homo sapiens) (UniProt P10242); test: ATG_Myb_CIS: Attagene CIS-FACTORIAL HepG2 Assay for human Myeloblastosis (Myb) Proto-Oncogene Transcription Factor (AID 2282986); conditions: HepG2 Attagene CIS-FACTORIAL Myb reporter transcription; actives raise or lower the signal
Method: ATG_CIS is a cell-based, multiplexed-readout assay that uses HepG2, a human liver cell line, with measurements taken at 24 hours after chemical dosing in a 24-well plate.ATG_Myb_CIS is one of 52 assay component(s) measured or calculated from the ATG_CIS assay. It is designed to make measurements of mRNA induction, a form of inducible reporter, as detected with fluorescence intensity signals by Reverse transcription polymerase chain reaction (RT-PCR) and Capillary electrophoresis technology.Data from the assay component ATG_Myb_CIS was analyzed into 1 assay endpoint. This assay endpoint, ATG_Myb_CIS, was analyzed with bidirectional fitting relative to DMSO as the negative control and baseline of activity. Using a type of inducible reporter, measures of mRNA for gain or loss-of-signal activity can be used to understand the reporter gene at the transcription factor-level as they relate to the gene MYB. Furthermore, this assay endpoint can be referred to as a primary readout, because this assay has produced multiple assay endpoints where this one serves a reporter gene function. To generalize the intended target to other relatable targets, this assay endpoint is annotated to the dna binding intended target family, where the subfamily is MYB proteins.
Human liver HepG2 cells are transiently transfected with multiple reporter transcription units (MRTUs) in 6-well plates using FuGene 6 reagent (Roche; 3 ml FuGene/1 mg DNA). The MRTU constructs are regulated by a cis-regulating element (promoter). […] A major difference between the CIS and TRANS system is that in CIS activities of endogenous TFs are measured, whereas the TRANS assay evaluates changes in activities of exogenous, chimeric NR-Gal4 proteins. […] At the end of 24 hour incubation, total RNA was isolated using TriZol reagent (Invitrogen). The isolated RNA is then reverse-transcribed using oligo(dT) primer and Mo-MLV reverse transcriptase (Invitrogen) with DNAse I (Ambion) treatment for 30 min. The one-tenth of the produced cDNA was amplified by PCR using Taq DNA polymerase (Invitrogen) and two reporter sequence-specific primers. The PCR products were fluorescently labeled by primer extension with 6-arboxyfluorescein (6-FAM) 5'-labeled reporter sequence-specific primer (2 min at 95 C, 20 s at 68 C and 10 min at 72 C) and these products were digested with 5U of HpaI (New England Biolabs) for 2h at 37 C. The fragments were purified using Qiaquick PCR columns (Qiagen), analyzed on an ABI 3130xL genetic analyzer (Applied Biosystems) with peak positions identified by using a set of X-rhodamine (ROX)-labeled MapMarker1000 molecular weight standards (BioVentures). The raw capillary electrophoresis data was processed using Attagraph software (Attagene).

Sequence of Transcriptional activator Myb (Homo sapiens) (P10242 whole entry, looked up): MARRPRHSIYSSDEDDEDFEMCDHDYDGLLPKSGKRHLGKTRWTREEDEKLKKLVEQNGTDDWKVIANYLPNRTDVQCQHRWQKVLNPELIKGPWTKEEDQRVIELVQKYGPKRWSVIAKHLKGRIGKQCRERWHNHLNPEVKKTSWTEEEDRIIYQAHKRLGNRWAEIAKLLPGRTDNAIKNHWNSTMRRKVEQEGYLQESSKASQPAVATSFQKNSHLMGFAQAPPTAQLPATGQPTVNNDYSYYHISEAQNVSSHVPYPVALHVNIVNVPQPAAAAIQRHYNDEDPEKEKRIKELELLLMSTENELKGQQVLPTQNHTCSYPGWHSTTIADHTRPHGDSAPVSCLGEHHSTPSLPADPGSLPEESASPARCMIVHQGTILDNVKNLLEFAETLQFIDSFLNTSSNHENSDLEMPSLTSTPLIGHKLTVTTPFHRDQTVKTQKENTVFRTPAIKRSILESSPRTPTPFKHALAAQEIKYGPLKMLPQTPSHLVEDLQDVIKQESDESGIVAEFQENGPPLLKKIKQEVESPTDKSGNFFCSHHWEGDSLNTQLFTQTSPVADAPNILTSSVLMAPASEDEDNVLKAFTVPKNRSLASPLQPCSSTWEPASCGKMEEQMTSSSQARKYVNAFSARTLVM

How did the outcome turn out when `O=C(O)CCC(=O)O` was run?
Its outcome is “inactive”.

For `Cc1c(O)cccc1O`, which outcome is on record?
The outcome was “inactive”.

`CO[Si](CCCS)(OC)OC` was tested. Which outcome did it give?
The outcome was “inactive”.

`C=C(C)C1CC=C(C)C(OC(C)=O)C1` (stereo not given) was tested. Which outcome did it give?
The outcome was “inactive”.

How did the outcome turn out when `CCC(C)C(=O)OC` (stereo not given) was run?
The outcome was “inactive”.

Which AC50 does the source give for `CCCCCC[C@@H](O)C/C=C\CCCCCCCC(=O)OCC(O)CO` (stereo not given in full) here?
The AC50 was 145 µM (active).

For `O=C(OCc1ccccc1)c1ccc(O)cc1`, which outcome is on record?
Its outcome is “inactive”.

Which outcome does the source give for `CCOB(OCC)OCC` here?
Its outcome is “inactive”.

For `O=C(C=Cc1ccccc1)OCCc1ccccc1`, which outcome is on record?
The outcome was “inactive”.

Which outcome does the source give for `NNS(=O)(=O)c1ccc(Oc2ccc(S(=O)(=O)NN)cc2)cc1` here?
The outcome was “inactive”.

For `COc1cc(O)c(C(=O)c2ccccc2)cc1S(=O)(=O)O`, which outcome is on record?
Its outcome is “inactive”.

`N#CC1(N)CCCCC1` was tested. Which outcome did it give?
The outcome was “inactive”.

With `CC=CC(=O)OCC(C)C` as the compound, how does the outcome read?
The outcome was “inactive”.

Which outcome does the source give for `CCCCCCCCCCCC(=O)N(C)CC(=O)O` here?
Its outcome is “inactive”.

`C=CC(=O)O[C@H]1C[C@@H]2CC[C@@]1(C)C2(C)C` was tested. Which outcome did it give?
The outcome was “inactive”.

Which outcome does the source give for `C=CCCCCCCCCOC(C)=O` here?
Its outcome is “inactive”.

With `C=CCCCCCCCCC=O` as the compound, how does the outcome read?
The outcome was “inactive”.

How did the outcome turn out when `CCCCC(CC)COS(=O)(=O)O` (stereo not given) was run?
Its outcome is “inactive”.

For `CC(C)C(=O)OCCc1ccccc1`, which outcome is on record?
The outcome was “inactive”.

How did the outcome turn out when `CC12CCC(CC1)C(C)(C)O2` was run?
Its outcome is “inactive”.

Which outcome does the source give for `CC=C(C)C=CC=C(C)C` here?
The outcome was “inactive”.

Which outcome does the source give for `CCC(C)(O)CCCC(C)C` (stereo not given) here?
Its outcome is “inactive”.

How did the AC50 turn out when `CC(C)c1cc(C(C)C)cc(C(C)C)c1` was run?
Its AC50 is 176 µM (active).

How did the outcome turn out when `CC(=O)OC/C=C(/C)CCC=C(C)C` was run?
The outcome was “inactive”.

How did the outcome turn out when `CCOC(=O)CC(=O)c1ccccc1` was run?
The outcome was “inactive”.

How did the outcome turn out when `CCCCNC(=S)NCCCC` was run?
Its outcome is “inactive”.

`C=Cc1cccc(C)c1` was tested. Which outcome did it give?
Its outcome is “inactive”.

For `CCCCOC(=O)C(C)CC` (stereo not given), which outcome is on record?
Its outcome is “inactive”.

For `c1ccc2cnccc2c1`, which outcome is on record?
The outcome was “inactive”.

For `CC(CC(C)C)=NO`, which outcome is on record?
Its outcome is “inactive”.

`CCCCOCCOCCOC(C)=O` was tested. Which outcome did it give?
The outcome was “inactive”.

With `CCCCCCCCC(CO)CCCCCC` (stereo not given) as the compound, how does the outcome read?
Its outcome is “inactive”.

For `CCC(C)C(=O)OCCc1ccccc1` (stereo not given), which outcome is on record?
The outcome was “inactive”.

How did the outcome turn out when `CC(C=O)c1ccccc1` (stereo not given) was run?
Its outcome is “inactive”.

With `CC(C)[N+](C)(CCOC(=O)C1c2ccccc2Oc2ccccc21)C(C)C` as the compound, how does the outcome read?
The outcome was “inactive”.

`C=C(C)C1CC=C(C)CC1` (stereo not given) was tested. Which outcome did it give?
Its outcome is “inactive”.

How did the outcome turn out when `CCC(C)N` (stereo not given) was run?
Its outcome is “inactive”.

For `CC(C)c1cccc(C(C)C)c1N`, which outcome is on record?
The outcome was “inactive”.

With `CC(C)CO` as the compound, how does the outcome read?
Its outcome is “inactive”.

How did the outcome turn out when `COc1ccc(-c2coc3cc(O)cc(O)c3c2=O)cc1` was run?
Its outcome is “inactive”.
